The record followed here is PubChem BioAssay (NCI).

Assay in all cases: NCI-60 one-dose screen, 48 h (100 = growth as untreated, 0 = no growth, -100 = all killed)
One test concerns NCI-H23 lung. As to conditions: 10 µM unless noted.
Another test deals with NCI-H322M lung. To be noted: 10 µM unless noted.
The next test relates to HOP-62 NSCLC. To be noted: 10 µM unless noted.
Another test has as its system NCI-H460 lung. As to conditions: 10 µM unless noted.
The subject of a further test is HOP-92 NSCLC. As to conditions: 10 µM unless noted.
Another test relates to 786-0 renal. As to conditions: 10 µM unless noted.
A further test has as its system COLO 205 colon. As to conditions: 10 µM unless noted.
The test system of another test is DU-145 prostate. To be noted: 10 µM unless noted.
Another test has as its system K-562 leukemia. To be noted: 10 µM unless noted.
Another test deals with MALME-3M melanoma. To be noted: 10 µM unless noted.
The next test concerns MDA-MB-231 breast. As to conditions: 10 µM unless noted.
A further test deals with SF-268 CNS. As to conditions: 10 µM unless noted.
The next test relates to SF-295 CNS. As to conditions: 10 µM unless noted.
For a further test, the system named is SF-539 CNS. To be noted: 10 µM unless noted.
The next test concerns UACC-257 melanoma. As to conditions: 10 µM unless noted.
The next test deals with M14 melanoma. To be noted: 10 µM unless noted.
The next test relates to A549/ATCC NSCLC. To be noted: 10 µM unless noted.
The subject of another test is RXF 393 renal. As to conditions: 10 µM unless noted.
The subject of a further test is NCI-H522 lung. As to conditions: 10 µM.

About 83,000 compounds went through this panel and 20% of them were active in at least one assay; those are over-represented in the sample as a whole.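 Cell lines were cultured in 96-well plates, exposed to a single compound concentration, and assessed for percent growth 48 hours later.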 Values without a mark were called inactive. The source made the active and inactive calls. How the source made its calls: active means growth percent below 10; inactive means the rest.

On to `CC(C)=CCNc1ncnc2c1ncn2C1OC(COP(=O)(O)O)C(O)C1O` (stereo unspecified), for which the growth with NCI-H23 lung is 57.8%; with NCI-H322M lung, 41.1%; in the test with HOP-62 NSCLC, 46.1%; in the test with NCI-H460 lung, 80.3%; in the test with HOP-92 NSCLC, 74.5%; in the test on 786-0 renal, 43.3%. Also, the growth was 63% in the test on COLO 205 colon; 4.87% (active) with DU-145 prostate; 16.1% in the test on K-562 leukemia; 68.5% with MALME-3M melanoma; 5.56% (active) in the test with MDA-MB-231 breast; 59.9% with SF-268 CNS. Further, the growth was 25.6% in the test on SF-295 CNS, 52% in the test with SF-539 CNS, 94.1% in the test on UACC-257 melanoma and 50.5% in the test on M14 melanoma.
With `Cc1ccc2nc3c(n2c1)C(=O)C(=O)c1ccccc1-3`, the growth in the test on NCI-H23 lung was -12.4% (active); in the test with NCI-H322M lung, -80.7% (active); in the test with HOP-62 NSCLC, -74.9% (active); with NCI-H460 lung it was -71.1% (active); with HOP-92 NSCLC, -77.2% (active); in the test on A549/ATCC NSCLC, -77.3% (active). Moreover, the growth in the test on 786-0 renal was -81% (active); with COLO 205 colon it was -69.2% (active); in the test on DU-145 prostate it was -89.5% (active); in the test with K-562 leukemia, -48.3% (active); in the test on MALME-3M melanoma it was -85.2% (active); in the test on MDA-MB-231 breast, -48.8% (active). Moreover, the growth in the test with RXF 393 renal is -91.3% (active); in the test with SF-268 CNS, -78.2% (active); in the test with SF-295 CNS, -71.1% (active); with SF-539 CNS, -90.1% (active); with UACC-257 melanoma, -90.3% (active); in the test with M14 melanoma, -81.3% (active).
For `CN1CCN(c2nc3scc(-c4ccccc4)c3c(=O)[nH]2)CC1`, the growth in the test with NCI-H23 lung is 100%; in the test on NCI-H322M lung, 90.3%; with NCI-H460 lung, 108%; with HOP-92 NSCLC, 98.5%; in the test on A549/ATCC NSCLC, 99%; with 786-0 renal, 98.3%. The growth in the test with COLO 205 colon is 99%; in the test on DU-145 prostate, 103%; in the test on K-562 leukemia, 95.9%; with MALME-3M melanoma, 86.4%; with MDA-MB-231 breast, 92%; in the test with RXF 393 renal, 96.5%. Also, the growth with SF-268 CNS is 96.7%; in the test on SF-295 CNS it was 96.6%; in the test on SF-539 CNS it was 93.7%; with UACC-257 melanoma, 108%; with M14 melanoma, 97.6%.
Take `COc1cccc(N2CCN(c3cccc(C)n3)CC2)c1`: the growth with NCI-H23 lung was 103%; in the test with NCI-H322M lung, 103%; with HOP-62 NSCLC, 87.7%; in the test with NCI-H460 lung, 117%; in the test on HOP-92 NSCLC it was 79.2%; with A549/ATCC NSCLC, 95.6%. In addition, the growth was 99.6% in the test on 786-0 renal; 123% in the test on COLO 205 colon; 106% in the test on DU-145 prostate; 85.2% in the test on K-562 leukemia; 102% in the test with MALME-3M melanoma; 101% with MDA-MB-231 breast. For the same molecule, the growth with RXF 393 renal was 76.4%; with SF-268 CNS it was 129%; in the test on SF-295 CNS, 83.2%; in the test on SF-539 CNS, 101%; in the test with UACC-257 melanoma, 97.7%; in the test on M14 melanoma, 89.9%.
With `CC(=O)Nc1c(Cl)cc2c(c1Cl)Cc1ccccc1-2`, the growth in the test on NCI-H23 lung was 91.5%; in the test on NCI-H322M lung, 106%; in the test with HOP-62 NSCLC, 107%; in the test on HOP-92 NSCLC, 87.7%; with A549/ATCC NSCLC, 92.1%; in the test on 786-0 renal, 108%. Besides, the growth was 112% in the test with COLO 205 colon; 108% in the test on DU-145 prostate; 104% with K-562 leukemia; 80.3% in the test on MDA-MB-231 breast; 104% in the test with RXF 393 renal; 111% with SF-268 CNS. The growth in the test on SF-295 CNS is 132%; with SF-539 CNS, 105%; with UACC-257 melanoma, 106%; with M14 melanoma, 107%.
For the molecule `CCN1CCN(c2nc(NNC(=O)Cc3ccccc3)nc(N3CCN(C(c4ccccc4)c4ccccc4)CC3)n2)CC1`, the growth in the test on NCI-H23 lung is 95.1%; in the test with NCI-H322M lung, 105%; in the test with HOP-62 NSCLC, 74.5%; in the test on NCI-H460 lung, 11.1%; in the test on HOP-92 NSCLC, 82.9%; in the test on A549/ATCC NSCLC, 46.6%. Also, the growth in the test with 786-0 renal was 64.1%; in the test with COLO 205 colon, -41.3% (active); in the test with DU-145 prostate, 63.5%; with K-562 leukemia it was 2.28% (active); with MALME-3M melanoma, 77%; in the test on MDA-MB-231 breast, 82.7%. The growth with RXF 393 renal is 66.6%; in the test with SF-268 CNS, 82%; with SF-295 CNS, 68.3%; in the test on SF-539 CNS it was 86.8%; in the test with UACC-257 melanoma, -51.5% (active); in the test with M14 melanoma, -68.2% (active).
As for `N#Cc1c(-c2ccc(F)cc2)n2c(nc1=O)SC(=O)C2=O`, the growth with NCI-H23 lung was 98.6%; with NCI-H322M lung it was 104%; in the test with HOP-62 NSCLC, 120%; with HOP-92 NSCLC, 96.6%; in the test on NCI-H522 lung, 103%; with 786-0 renal, 100%. The growth with COLO 205 colon was 134%; in the test with DU-145 prostate, 124%; in the test on K-562 leukemia it was 108%; in the test with MALME-3M melanoma, 90.8%; in the test on MDA-MB-231 breast it was 114%; with RXF 393 renal, 96.5%. Also, the growth was 93.4% in the test on SF-268 CNS; 103% in the test with SF-295 CNS; 115% with SF-539 CNS; 85.8% in the test with UACC-257 melanoma; 105% with M14 melanoma.
`CCOC(=O)N1CCC(N=C2CSc3nnc(-c4cc(C(F)(F)F)cc(C(F)(F)F)c4)n3N2)CC1`: the growth in the test on NCI-H23 lung was 15.3%; in the test on NCI-H322M lung, 67.4%; in the test on HOP-62 NSCLC, -4.27% (active); with NCI-H460 lung, 18.2%; in the test on HOP-92 NSCLC, 19.9%; with A549/ATCC NSCLC, 21.5%. Besides, the growth in the test on COLO 205 colon is -9.91% (active); in the test on DU-145 prostate, 64.6%; in the test on K-562 leukemia, 28.3%; in the test on MALME-3M melanoma, 68.4%; in the test with MDA-MB-231 breast it was 34.4%; in the test on SF-268 CNS, 50.2%. The growth in the test on SF-295 CNS is 33.4%; in the test on SF-539 CNS, 18.3%; with UACC-257 melanoma it was 48.6%; with M14 melanoma, 27.5%.
